In the OligoGym collection one finds sensor-assay potency score (higher = more potent) data, which are given here for 24 sequences.
Note: reference of the scale not given here.

The first experiment has as its target NLRP9. Briefly: pooled miR-30 sensor sort-seq; sequence = guide strand. As to conditions: shRNA.
Take TTGTTTAACGTACTTGTGCTTC: the sensor-assay potency score (higher = more potent) was -0.694. Turning to TTGACTTAAACTTTCAAGGCAT, the sensor-assay potency score (higher = more potent) was 0.797. Same read-out and setting: next, TTGTATTCCTCGTCAATCCAAG: -0.958; TTCTGTGTCAGAAGTATCCGGA: 0.451; TTGGTAATGAACATTGAGCAAA: -1.26. TATTGCTAGAACACTTAGGGAG: the sensor-assay potency score (higher = more potent) stood at 0.102. The same measure, in the same setting: next, TTTTTTTGCAACAAACTGCTCA: 0.0842; TTTACAAACAGGCTGAGCCAGC: -0.948; TTTCACACAAGTACAGACCAAC: -0.447.

In the case of TTGTTGGTAATGAACATTGAGC, the sensor-assay potency score (higher = more potent) is -1.13.

On to TCTATAGACACATTCTAGCATC, for which the sensor-assay potency score (higher = more potent) was -0.783. In turn, TAAATGTTGACAATGCTTCAGG yielded a sensor-assay potency score (higher = more potent) of 0.0203.

In the next experiment the target is NMD3. The description is as above. As to conditions: shRNA.
In turn, TTAGCCATTATCTTCATGCTGG had a sensor-assay potency score (higher = more potent) of 0.243. The sequence TCGAATACACACACAAATCTGG had a sensor-assay potency score (higher = more potent) of -0.268. Still for that read-out and setting: then TTGAAGGATAGCACCATTCATC, with -0.92; and TTGATTAATACCACATCTGGAA, with -0.0213. Same read-out and setting: then TTTATATCTTGGACTATGCTGC, with 0.0732; and TATCTTGAGAGATCAGTCTTTG, with -0.699; and TTAACAAGTCTGATCTTGCTTA, with 0.213. Still for that read-out and setting: next, TTTTTGAGCTTTTACATCCAGA: -0.415; TTCACTAAAATAATCAACGTAA: -0.261. The sequence TACTTAACAAGTCTGATCTTGC yielded a sensor-assay potency score (higher = more potent) of 0.186. Still for that read-out and setting: then TTGATATCATTCCAGCACCTGC, with -1.29; and TTAACTTTAAGTCTCTTAGAAT, with -1.22.
